Source: PubChem BioAssay
POLI inh: DNA polymerase iota (human) inhibition; Pol iota fluorescent replication assay, 10 min; AID 588590; Q9UNA4; Potency, µM (highest dose often 115 µM), usual class: inhibitors; 1% of 390,000 active
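Fluorescent replication assay read twice, at 0 min and 10 min after adding 50 nM (final) substrate. Enzyme (10 nM) and compounds were first incubated 15 min at room temperature; enzyme-free buffer wells were negative controls.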
Pol kappa inh: DNA polymerase kappa (human) inhibition. Potency, µM (top dose mostly 107 µM), usual class: inhibitors. Q9UBT6. purified Pol kappa, fluorescent DNA synthesis assay, 10 min. 0.53% of 400,000 active
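50 nM final substrate added after 15 min RT preincubation of 10 nM Pol kappa with compound; fluorescence read at 0 and 10 min.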
Pol beta inh: blocks human DNA polymerase beta activity | P06746 | Pol beta primer extension/strand displacement, fluorescence kinetic | Potency, µM (titrated, usually from 114 µM), actives largely listed as inhibitors | 1.3% of 340,000 active
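Kinetic readout of DNA synthesis with strand displacement by Pol beta. Compound and 10 nM enzyme sit 15 min at room temperature; 50 nM substrate starts the reaction, read immediately and at 10 min.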
Tb PGK inh: blocks T. brucei phosphoglycerate kinase. P07378. PGK/GAPDH coupled, Kinase-Glo luminescence, 60 min. Potency, µM (series often up to 57.5 µM), most hits filed as inhibitors. 0.043% of 380,000 active; note: nearly all actives have a fitted effect of over 60% in size
Target sequence (P07378 whole entry, looked up): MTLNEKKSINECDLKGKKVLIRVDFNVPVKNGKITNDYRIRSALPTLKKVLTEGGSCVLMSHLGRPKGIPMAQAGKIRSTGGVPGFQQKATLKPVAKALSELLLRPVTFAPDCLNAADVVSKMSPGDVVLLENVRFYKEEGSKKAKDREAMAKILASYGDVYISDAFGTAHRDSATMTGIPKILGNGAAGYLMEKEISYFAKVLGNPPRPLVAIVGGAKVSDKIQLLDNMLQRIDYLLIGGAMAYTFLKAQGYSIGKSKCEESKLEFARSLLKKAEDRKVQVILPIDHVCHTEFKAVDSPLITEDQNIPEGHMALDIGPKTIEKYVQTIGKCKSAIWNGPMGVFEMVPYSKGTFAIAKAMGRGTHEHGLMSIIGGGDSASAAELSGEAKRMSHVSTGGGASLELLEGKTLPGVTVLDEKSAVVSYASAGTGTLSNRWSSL
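Luminescent ATP detection (Kinase-Glo Plus) follows a 60-minute room-temperature incubation, with wells lacking PGK as controls. Buffer: 100 mM TEA (pH 7.6), 5 mM MgCl2, 0.01% Tween-20. Coupling enzyme GAPDH (100 nM final) supplies unstable 1,3-BPG in-well.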
Pol eta inh: DNA polymerase eta (human) inhibition | Q9Y253 | recombinant Pol eta, fluorescent DNA replication assay | Potency, µM (series often up to 114 µM), hits mostly inhibitors | 1.2% of 390,000 active
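Pol eta at 10 nM preincubated with compounds 15 min at room temperature; reaction started with fluorescent substrate (50 nM final) and read kinetically at 0 and 10 min.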
FEN1 inh: blocks human flap endonuclease 1; Potency, µM (top dose mostly 114 µM), most hits filed as inhibitors; Recombinant FEN1 flap cleavage, fluorescence, 15 min; P39748; 0.35% of 390,000 active; note: nearly all actives have a fitted effect of over 65% in size
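Compounds are tested as a concentration series against 10 nM FEN1; after a 15 min room-temperature preincubation, 50 nM substrate starts cleavage, with plate reads at 0 and 15 min. Normalized responses are fitted by a Hill equation.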
Hits are given with their value. Sampled rows, rich in hits. Any-hit rate of the full collection: about 2.4%. Calls come from the whole dose curve; as a rule, active = well fitted curve in the direction sought with a large enough effect; inconclusive = small, poorly fitted or top-dose-only effect, or another doubt; inactive = no such curve, though single readings can be large; an effect the other way counts as inactive or inconclusive.

What do the screens show for `CCOC(=O)c1c(C)[nH]c(C)c1S(=O)(=O)N(C)CC(=O)Nc1ccccc1F`?
POLI inh: 50µM; Pol kappa inh: 45µM; Pol beta inh: inactive; Tb PGK inh: inactive; Pol eta inh: inactive; FEN1 inh: inactive

Results for COc1ccc(NC(=O)C2(c3cccs3)CCOCC2)cc1Cl ?
POLI inh: inactive; Pol kappa inh: inactive; Pol beta inh: inactive; Tb PGK inh: inactive; Pol eta inh: inactive; FEN1 inh: inactive

Results for CC1=NOC(=O)/C1=C/c1ccc(O)cc1 ?
POLI inh: inconclusive; Pol kappa inh: inactive; Pol beta inh: inactive; Tb PGK inh: inactive; Pol eta inh: inactive; FEN1 inh: inactive

What do the screens show for `Cc1ccc(C)c(Cn2c3ccccc3c3cnn(CC(=O)NC(C)CCc4ccccc4)c(=O)c32)c1` (configuration not stated)?
POLI inh: inactive; Pol kappa inh: inactive; Pol beta inh: inactive; Tb PGK inh: inactive; Pol eta inh: inactive; FEN1 inh: inactive

Results for O=C(N/N=C/c1cccc(Cl)c1Cl)Nc1ccccc1 ?
POLI inh: inactive; Pol kappa inh: inactive; Pol beta inh: inactive; Tb PGK inh: inactive; Pol eta inh: inactive; FEN1 inh: inactive

What do the screens show for `O=C1NC(=Nc2ccccc2)S/C1=C\c1ccccc1`?
POLI inh: inactive; Pol kappa inh: inactive; Pol beta inh: inactive; Tb PGK inh: inactive; Pol eta inh: inactive; FEN1 inh: inactive

Results for N#C/C(=C\c1cc(Cl)c(OCc2ccc(Cl)cc2)c(Cl)c1)C(N)=O ?
Pol beta inh: inactive

Results for COC(=O)c1ccc(COc2ccccc2/C=N/Nc2cccc(C(=O)O)c2)cc1 ?
POLI inh: inconclusive; Pol kappa inh: inconclusive; Pol beta inh: inactive; Tb PGK inh: inactive; Pol eta inh: 79.4µM; FEN1 inh: inactive

Results for O=C1CC(c2ccco2)CC(O)=C1C=Nc1cc(Cl)cc(Cl)c1 (configuration not stated) ?
POLI inh: inconclusive; Pol kappa inh: 71µM; Pol beta inh: 40µM; Tb PGK inh: inactive; Pol eta inh: inconclusive; FEN1 inh: inconclusive

Results for CCC(Cn1nnc2ccccc2c1=O)NC(=O)Nc1cc(C)cc(C)c1 (configuration not stated) ?
POLI inh: inactive; Pol kappa inh: inactive; Pol beta inh: inactive; Tb PGK inh: inactive; Pol eta inh: inactive; FEN1 inh: inactive

How did Cc1ccc(S(=O)(=O)Nc2cc(C)c(O)cc2C)cc1 do in these assays?
POLI inh: inactive; Pol kappa inh: inactive; Pol beta inh: inactive; Tb PGK inh: inactive; Pol eta inh: inactive; FEN1 inh: inactive

How did COc1ccc(-c2nnc(SCC(=O)N(C)Cc3ccccc3)o2)cc1OC do in these assays?
POLI inh: inactive; Pol kappa inh: inactive; Pol beta inh: inactive; Tb PGK inh: inactive; Pol eta inh: 79µM; FEN1 inh: inactive

How did CCOc1ccc2oc(C(=O)N3CCN(c4ccccn4)CC3)c(C)c2c1 do in these assays?
POLI inh: inconclusive; Pol kappa inh: inactive; Pol beta inh: inconclusive; Tb PGK inh: inactive; Pol eta inh: 20µM; FEN1 inh: inactive

What do the screens show for `CCNc1ccccc(C(=O)/C=C/c2ccc3c(c2)OCO3)c1=O`?
POLI inh: inconclusive; Pol kappa inh: 25µM; Pol beta inh: 56µM; Tb PGK inh: inactive; Pol eta inh: 10µM; FEN1 inh: inconclusive

Results for CCOc1cccc(=O)c2c(C)n(C)c(C)c12 ?
POLI inh: 22.4µM; Pol kappa inh: inconclusive; Pol beta inh: inconclusive; Tb PGK inh: inactive; Pol eta inh: inconclusive; FEN1 inh: inconclusive

How did COc1cc(OC)c2c(c1C(CCN1CCCC(C)C1)c1ccc(N(C)C)cc1)OC(=O)CC2c1ccc(N(C)C)cc1 (configuration not stated) do in these assays?
POLI inh: inactive; Pol kappa inh: inactive; FEN1 inh: inactive

What do the screens show for `O=C(CN1C(=O)C2(SCC(=O)N2c2cccc(Cl)c2)c2ccccc21)NCCc1ccccc1` (configuration not stated)?
POLI inh: inactive; Pol kappa inh: inactive; Pol beta inh: inactive; Tb PGK inh: inactive; Pol eta inh: inactive; FEN1 inh: inactive

What do the screens show for `COC(=O)/C=C/c1ccc2c(c1)OCO2`?
POLI inh: inactive; Pol kappa inh: inactive; Pol beta inh: inactive; Tb PGK inh: inactive; Pol eta inh: inactive; FEN1 inh: inactive

What do the screens show for `Cc1nc2c(C(=O)N3CCCC3)cnn2c(C)c1Cc1c(F)cccc1Cl`?
POLI inh: inactive; Pol kappa inh: inactive; Pol beta inh: inactive; Tb PGK inh: inactive; Pol eta inh: inactive; FEN1 inh: inactive

Results for COc1cccc(C(c2sc3nc(-c4ccco4)nn3c2O)N2CCOCC2)c1 (configuration not stated) ?
POLI inh: inactive; Pol kappa inh: inactive; Pol beta inh: inactive; Tb PGK inh: inactive; Pol eta inh: inactive; FEN1 inh: inactive

What do the screens show for `CC(=O)N1CCC2(CCCN(c3ccc(-c4ccccc4)cc3)C2)CC1`?
Pol kappa inh: inactive

What do the screens show for `COC(=O)c1ccc(CSc2nnc(NC(=O)C3CC(=O)N(c4ccc5c(c4)OCCO5)C3)s2)cc1` (configuration not stated)?
POLI inh: inconclusive; Pol kappa inh: inactive; Pol beta inh: 28µM; Tb PGK inh: inactive; Pol eta inh: inconclusive; FEN1 inh: inactive

How did COc1cc(OC)c(OC)cc1/C=C/c1nccc2ccccc12 do in these assays?
POLI inh: inconclusive; Pol kappa inh: inactive; FEN1 inh: inconclusive

Results for COc1ccc(NC(=O)c2cc(-c3ccco3)nc3ccccc23)cn1 ?
POLI inh: 17.8µM; Pol kappa inh: inconclusive; Tb PGK inh: inactive; Pol eta inh: 20µM; FEN1 inh: inactive

What do the screens show for `O=C(Nc1ccc(Cl)cc1F)c1ccc(COc2c(F)c(F)c(F)c(F)c2F)o1`?
POLI inh: inactive; Pol kappa inh: inactive; Pol beta inh: 44.7µM; Tb PGK inh: inactive; Pol eta inh: 20µM; FEN1 inh: inactive

What do the screens show for `CNc1ccccc(C(=O)/C=C/c2ccccc2OC)c1=O`?
POLI inh: inconclusive; Pol kappa inh: inactive; Pol beta inh: 50µM; Tb PGK inh: inactive; Pol eta inh: 14µM; FEN1 inh: inactive

Results for Brc1ccc(-c2nn3c(-c4ccco4)nnc3s2)o1 ?
POLI inh: inconclusive; Pol kappa inh: inconclusive; Pol beta inh: 45µM; Tb PGK inh: inactive; Pol eta inh: inconclusive; FEN1 inh: inconclusive

Results for N#CC1=C(S)N(c2ccccc2)C(c2ccc(-c3cc(Cl)ccc3Cl)o2)NC1=O (configuration not stated) ?
POLI inh: inactive; Pol kappa inh: inactive; Pol beta inh: 32µM; Tb PGK inh: inactive; Pol eta inh: inactive; FEN1 inh: inactive

How did Cc1ccc(CN2CC(C(=O)Nc3nnc(SCc4c(Cl)cccc4Cl)s3)CC2=O)cc1 (configuration not stated) do in these assays?
POLI inh: inconclusive; Pol kappa inh: inactive; Pol beta inh: 13µM; Tb PGK inh: inactive; Pol eta inh: inconclusive; FEN1 inh: inactive

Results for COc1cccc(/C=C2/SC(=S)N(CC(=O)Nc3nccs3)C2=O)c1 ?
POLI inh: inactive; Pol kappa inh: inactive; FEN1 inh: inactive
